Our source for the z-score values is PubChem BioAssay AID1508600 (Functional Genomics Laboratory (NCATS/FGL), 2020).

In all, about 53,000 sequences went through this assay and about 3,700 (7%) were called active. This is one part of a sample in which actives are shown more often than they occur. Unmarked numbers belong to inactive results.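 Rule for the calls: active = gene knockdowns whose robust z-score for IL-1 alpha signal is at least 2 or at most -2, so actives lie on both sides; inactive = the rest.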

The nature of the assay: Components of the Cytosolic LPS Sensing Pathway: Gene Identification via Genome-wide siRNA Screen.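 Note: robust z of the log signal after scaling to non-targeting control siRNA wells of the plate.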 Conditions: RAW264.7 macrophages, IL-1a HTRF, actives lie on both sides, screened at 100 nM (by protocol), cells primed 5 h with Pam3CSK4 first. The essentials:
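Knockdown: 100 nM siRNA, 48h, RAW264.7. Stimulation: Pam3CSK4 5 h, then LipidA via TransIT-TKO 24 h. Output: supernatant IL-1a HTRF, negative-control-normalized, log robust z-score; viability by CellTiter-Glo.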
Take GGCUGUUUGGCUUGUUUAATT against Golga7: the z-score is 1.82.

In the case of CGACCUAACCAACAUGCUUTT against Asap3, the z-score was 0.0248.

With GGAGGAUGAGGAUUUUGAUTT against Spsb3, the z-score was 2.16 (active).

Turning to GCAAAGGAGGCUUCUAUUGTT against Olfr380, the z-score was -0.803.

Take GGUAGAGAAGAACGGUACCTT against Mb21d2: the z-score was 1.08.

Consider CCUGAUGCCAGUUAACAGUTT against Rcan1, for which the z-score is 0.516.

Regarding GCACUUGACAAGCAACAGUTT against Jup, the z-score is -2.3 (active).

GCGCACACCCUACUUGAUUTT against Pcdh20: the z-score is 1.08.

For the sequence GGAAAGCUUACAGUUGAAATT against 4933427D06Rik, the z-score was 0.992.

As for GGUGAAACCUGUCAUUCACTT against Dcdc2a, the z-score was -0.405.

In the case of GGUGUUGGAUUCCAAUCCCTT against Uba5, the z-score is -0.462.

Take GGUCACGAUUCUGUCAGACTT against Ctnnal1: the z-score is 3.57 (active).

In the case of GGCAUCUUAUUUCUUGUUATT against Tbkbp1, the z-score was -0.56.

Take GGUUAGAAAACAAUAUCAGTT against 9530053A07Rik: the z-score is 0.88.

In the case of GGCUUCGUAGCUUUACAAATT against Abca6, the z-score was -0.846.

Take GGUAACUGGUGUCAUUUAATT against Zfp474: the z-score was 0.619.

CCCUAGUUUAUCUCCGGAUTT against Lhx1: the z-score was 1.15.

Take “GGCAAAGAAUUCAAUCGGATT against Atp2b2”: the z-score was -0.235.

For CCUCCAGAGUAUUGUCUAGTT against Ppfia3, the z-score was 1.26.

As for GGAUGAGCAGAUGCUCCAATT against Mtmr7, the z-score is 0.451.

In the case of GGAGUCUGAAGAUGACAUGTT against Rplp1, the z-score was -0.775.

GGUGUAAGAGCUUUGGCCUTT against Gm5420: the z-score was 2.35 (active).

GCUGUGUAGCAUUUUAACATT against Ank2: the z-score is -0.0376.

On to GGAAAUCAGAAGAAGAACATT against Hars, for which the z-score is 2.67 (active).

In the case of CCCUCUUUACCAGUAUUACTT against Pla2g5, the z-score was 0.287.

Turning to CGAUGUUUUCAUGAACGACTT against Tctex1d2, the z-score was 0.738.

As for CCGUAUAAACAUUUAUGAGTT against Bmp4, the z-score was -0.295.

Take CCUUCUAAACACUUGACUUTT against Ugt2b5: the z-score is 0.106.

Consider GGAUACAUUCCAGACAUACTT against Map3k2, for which the z-score was -0.0192.

With GGAUCUUUCUUUUCUCUCUTT against Rab6b, the z-score is 0.32.

Take GGAUGCUGAAGUGAAGGACTT against Myt1: the z-score was -0.157.

As for GGCUACUCGGCCCUCUGUUTT against 4930404N11Rik, the z-score is -1.67.

Regarding GUAAGUUGUUUGAGGAAAGTT against Defb3, the z-score was 2.08 (active).

GCCUUACAAUUUGUUCUACTT against Dsc1: the z-score was 1.

For GGUUCUGGACUUCAUCCUCTT against Ocstamp, the z-score is 1.42.

GGUCGAUGCAAAGAUGCUGTT against Smoc1: the z-score was 0.811.

As for GGUAACUCUCCUUAGCCAGTT against Klk10, the z-score is -0.0493.

CCGAGAUAUGAAUCAAAUUTT against Wars: the z-score is 2.19 (active).

GCAAUUAGUAACUGAGAAUTT against Dpp10: the z-score is 0.0628.

As to CCCUCCAGAAAAACAGUUUTT against Znrd2, the z-score was 0.284.

Regarding GGUCGCACAAGGUAUUAUATT against AI661453, the z-score was -0.402.

As to CCGUGGAGUAACAAGUAUGTT against Capzb, the z-score is -1.07.

For the sequence GGAUUACAGGCAUUUGGUUTT against Hmgn1, the z-score is 3.01 (active).

On to GGGAAGGAAGAAUUUAUUUTT against 6430571L13Rik, for which the z-score is 1.24.

CCACCCACUAAACCUAAAUTT against Pcolce: the z-score was 0.136.

CCAUUAACUCUUUGAGUAUTT against Omg: the z-score is 0.321.

For the sequence GGAAGAAAGAGAGGUGUGATT against Nxf2, the z-score was -2.26 (active).

As for CGGUGUUUGAAAUCGUGCATT against Dgcr6, the z-score was 0.533.

Turning to GGUAUUGAGUAUCUUAGGUTT against Atf7, the z-score is -0.543.

For GGUUUUAAAGCAUCUUCGUTT against Pard6g, the z-score is -0.284.

GCUGGGAUAUGAAAUCUAUTT against Gprc6a: the z-score was 2.74 (active).

Regarding GCUUCAAAACAAACCCUUGTT against Parp11, the z-score is -1.58.

With GGGUAGUCACUCAAUAAAUTT against Pear1, the z-score is -0.54.

In the case of GCAGCAUGAAUCACACCUUTT against Dtd2, the z-score was -1.29.

As for CGAUAAACUGGAUACCACUTT against Sntn, the z-score was 0.437.

In the case of GGAAGUGAAUAUUGAGUUUTT against Bccip, the z-score was 2.04 (active).

In the case of GCAUGGAACAAGGUUGCUCTT against Pa2g4, the z-score is 1.84.

In the case of GCCGGAAGAAACUCAUGCUTT against Mad2l1bp, the z-score is -0.152.

With GAUGUACGAGAGCUUAGCATT against Uqcc2, the z-score was -1.14.

In the case of GCUGAAGGGACUCUAACCATT against Ihh, the z-score was 0.715.

Turning to CCUGGAAACUAUUUUGAUGTT against Katnal2, the z-score is 0.0379.

Consider GGAAGGUGAUGAAGGAUCGTT against Fam118a, for which the z-score was 0.0491.

For the sequence CCGAGCAGUAUGUGAACGUTT against Cela1, the z-score was 3.56 (active).

As for GGUAUAGCUACCAUUUUUCTT against Ggct, the z-score was -1.05.

For the sequence GGCCUCAGACCUUCUAUGATT against Mtap, the z-score is -0.149.

GCACGGCCCUACUUUAUAGTT against Trim33: the z-score is -1.43.

In the case of GGAAACAUUGUCAUCAUGATT against Olfr1299, the z-score was -0.787.

As to GCUUUAUGAGUUCACGGAGTT against Prkab2, the z-score was 1.02.

Regarding GGUCAUGCACACUCGAAAUTT against Mrpl54, the z-score is 0.831.

In the case of GGAGGAACACAAGAUUUUCTT against Ppp2r5c, the z-score was -0.322.

In the case of GCCUUUGAUAGUGGUGAAUTT against F11r, the z-score was -3 (active).

For the sequence GGACAUCAAGUUCUUGCCATT against Hspa5, the z-score is -0.478.

As for “GGAUCAUGCAGACAUGCUGTT against Ggcx”, the z-score was -0.278.

With “GCUGAUUAGCCAUGUAAUUTT against Cebpg”, the z-score was -0.481.

On to “GCAAGGACCAAAUUACAUATT against Itgb3bp”, for which the z-score is 2.45 (active).

For the sequence GGAUCAAAUCAAGAAGAUGTT against Chmp5, the z-score was 0.627.

Regarding CCUCUCAGAUGGUAUAUAATT against Olfr520, the z-score is -2.14 (active).

Consider GGCUACUUCUGUACUAGGATT against Gclc, for which the z-score was -1.05.

Turning to GCCCUUGGAAUUUACCACUTT against Aldh8a1, the z-score was -0.546.

Regarding GCUCUGCUCUUCUGAAGCATT against Dohh, the z-score was -2.42 (active).

For GGAUACACUGUUUGAAUGUTT against Cks1b, the z-score was 0.00229.

As to GGGAAGCAACAUGAUUAAATT against Kat7, the z-score is 0.669.

Take GCAUACCCUAUUUAGUUUUTT against Gpr33: the z-score was -0.00896.

As to GGAGAAAAAGGGAAAGAAUTT against Dlx4, the z-score is 0.0644.

Turning to GGCAAAGAUAAUAAAGCUATT against Xpo1, the z-score was -0.967.

Consider GGUGAAUGUAUAAGUUAUGTT against Icam1, for which the z-score is 1.

As to GGAAAUCGAAUGAAUAACCTT against Klf12, the z-score was 3.45 (active).

Consider “CCGCUUUUCAUAACACGAATT against Obp2a”, for which the z-score is 0.037.

As to GGAACCACACAUGUGUUAATT against Grik2, the z-score was -0.281.

In the case of GGAAACUGGUGCUACAUUATT against Usp10, the z-score is 0.747.

With GCAAGUUAAGGAUAUCAUGTT against Katna1, the z-score was 1.2.

CCAGAUUCGAAUAUCUAAGTT against Mrps30: the z-score was 0.935.

Take CGACUCUUGCCUGUUCGUGTT against Adamtsl5: the z-score was -2.48 (active).

As to GCCAUGCACUAACUUGAAUTT against Adamts4, the z-score was -0.0391.

Take GGAAUGGAACACAAAUAGCTT against Kdelr2: the z-score was 0.191.

Turning to GUUUCUGGGUGAGCGCGAUTT against Fzd2, the z-score is 2.29 (active).

For GCUCUAUUUGACCACCUCATT against Gdpd1, the z-score was -0.898.

For the sequence CCAUGUCGUAUGUGAUUCUTT against Hils1, the z-score is -0.528.

Turning to GGCUGCAUUACCCAGCUUATT against Olfr853, the z-score was 0.719.

For GGUGUCAUUCACAAAAACUTT against Csnk1g1, the z-score is -1.09.

On to GCCUAAUGCCAACUCACAATT against Samd7, for which the z-score is -1.49.

On to GGACCUCAGUCACUUCCAATT against Etv4, for which the z-score is 2.93 (active).

On to GGAAAGAGGAAAUCUUUAGTT against Furin, for which the z-score was 2.04 (active).

As to CGUGCUAAACCAAGACUUATT against Lyplal1, the z-score is 1.25.

In the case of GGUGAUGUCAAGAGUUUUCTT against Hacd2, the z-score was 3.56 (active).

For the sequence CCUAGGAUAGAGAUUGUUGTT against Ndufaf3, the z-score is 0.135.

For GGCACCAAGCUCGAUGAUGTT against Sh3gl2, the z-score is -1.41.
